According to PubChem BioAssay AID743320 (Broad Institute, 2014):
Results with a measured potency or affinity are listed apart. Calls of active or inactive are those of the source.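 Rule for the calls: active = signal drop whose fitted half-maximal potency is at most twice the top valid dose tested; inconclusive = flat curve inhibiting 30 to 70 percent, or a poor fit; inactive = the rest.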

Each compound was assayed against Endoplasmic reticulum aminopeptidase 2 (Homo sapiens) (UniProt Q6P179) (assay: ERAP2 aminopeptidase inhibitors, dose response, selectivity assay for selective ERAP1 modulator project, biochemical, fluorescence plate reader, cherry-picked, set 2 (AID 743320)). Settings: recombinant ERAP2, Arg-AMC fluorescence, 1 h; series mostly up to 11 µM; activity change, negative = inhibition: at the top concentration.
Sequence of Endoplasmic reticulum aminopeptidase 2 (Homo sapiens) (Q6P179 whole entry, looked up): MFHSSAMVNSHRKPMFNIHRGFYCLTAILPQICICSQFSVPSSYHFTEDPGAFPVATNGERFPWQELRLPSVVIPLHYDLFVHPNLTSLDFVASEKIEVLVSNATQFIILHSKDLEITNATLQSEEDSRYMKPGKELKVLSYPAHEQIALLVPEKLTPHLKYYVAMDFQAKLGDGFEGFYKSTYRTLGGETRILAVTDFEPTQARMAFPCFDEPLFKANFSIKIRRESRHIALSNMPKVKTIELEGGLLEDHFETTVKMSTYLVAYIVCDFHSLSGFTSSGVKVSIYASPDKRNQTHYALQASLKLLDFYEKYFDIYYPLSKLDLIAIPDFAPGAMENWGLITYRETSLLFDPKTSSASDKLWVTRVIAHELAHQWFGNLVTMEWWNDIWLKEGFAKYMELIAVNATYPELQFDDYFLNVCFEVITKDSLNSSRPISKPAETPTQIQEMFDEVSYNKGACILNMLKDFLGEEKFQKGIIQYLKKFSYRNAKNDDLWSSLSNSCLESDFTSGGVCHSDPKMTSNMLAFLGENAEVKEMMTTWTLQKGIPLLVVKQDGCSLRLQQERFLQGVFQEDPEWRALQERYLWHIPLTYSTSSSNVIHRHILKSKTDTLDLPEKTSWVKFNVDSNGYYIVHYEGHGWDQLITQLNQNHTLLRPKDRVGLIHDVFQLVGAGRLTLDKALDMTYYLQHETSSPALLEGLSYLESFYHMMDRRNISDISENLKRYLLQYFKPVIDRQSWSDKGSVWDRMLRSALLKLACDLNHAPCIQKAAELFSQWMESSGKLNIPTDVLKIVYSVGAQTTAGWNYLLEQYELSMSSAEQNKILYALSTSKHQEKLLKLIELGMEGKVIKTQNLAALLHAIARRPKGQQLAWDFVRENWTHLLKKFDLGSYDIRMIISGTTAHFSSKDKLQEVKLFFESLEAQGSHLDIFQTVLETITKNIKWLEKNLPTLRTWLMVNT

Activity change, negative = inhibition, inactive:
C[C@@H]1CCCCO[C@@H](CN(C)CC2CC2)[C@@H](C)CN([C@H](C)CO)C(=O)c2cc(NS(=O)(=O)c3ccc(Cl)cc3)ccc2O1 18.4%
O=C(C[C@H]1CC[C@@H]2[C@H](COC[C@@H](O)CN2C(=O)Nc2cccc(Cl)c2)O1)N1CCCCC1 32.4%
Cc1ccccc1-c1ccc2c(c1)O[C@@H](CN(C)Cc1ccc(C(=O)O)cc1)[C@@H](C)CN([C@@H](C)CO)S2(=O)=O 0.523%
COc1ccc(CN(C)C[C@@H]2OCCCC[C@H](C)Oc3ccc(NS(=O)(=O)c4cccs4)cc3C(=O)N([C@@H](C)CO)C[C@@H]2C)cc1 20.4%
COc1ccc(S(=O)(=O)Nc2ccc3c(c2)C(=O)N([C@@H](C)CO)C[C@H](C)[C@H](CN(C)C)OCCCC[C@@H](C)O3)cc1 5.02%
C[C@@H]1CCCCO[C@@H](CN(C)C(=O)CCC(F)(F)F)[C@@H](C)CN([C@@H](C)CO)C(=O)c2cc(NS(=O)(=O)c3ccccc3)ccc2O1 14.4% [at 2.6 µM]
CC(=O)N1CCN(C(=O)C2(NC(=O)Nc3ccc(C)cc3)CCCCC2)CC1 2.05%
C[C@@H]1CN([C@H](C)CO)C(=O)c2cc(NC(=O)Nc3ccc(F)cc3)ccc2O[C@H]1CN(C)Cc1ccc(C(=O)O)cc1 1.24%
C[C@@H]1CCCCO[C@@H](CN(C)Cc2ccc3c(c2)OCO3)[C@@H](C)CN([C@@H](C)CO)C(=O)c2cc(NS(=O)(=O)c3ccccc3)ccc2O1 12.7% [at 5.6 µM]
C[C@@H]1CCCCO[C@@H](CN(C)Cc2ccc3c(c2)OCO3)[C@@H](C)CN([C@H](C)CO)C(=O)c2cc(NS(=O)(=O)c3cccs3)ccc2O1 1.03%
O=C(C[C@H]1CC[C@H]2[C@@H](COC[C@@H](O)CN2C(=O)Nc2cccc(Cl)c2)O1)N1CCCCC1 8.71%
COc1ccc(NC(=O)Nc2cccc3c2O[C@H](CN(C)Cc2ccc(C(=O)O)cc2)[C@H](C)CN([C@H](C)CO)C3=O)cc1 15.1%
CNC[C@H]1OCCCC[C@@H](C)Oc2ccc(NS(=O)(=O)c3ccc(C)cc3)cc2C(=O)N([C@@H](C)CO)C[C@H]1C 1.54%
Cc1noc(C)c1S(=O)(=O)Nc1ccc2c(c1)C(=O)N([C@H](C)CO)C[C@@H](C)[C@@H](CN(C)CC1CCCCC1)OCCCC[C@@H](C)O2 1.44%
CCCN(C)C[C@@H]1OCCCC[C@@H](C)Oc2ccc(NS(=O)(=O)c3ccc(C)cc3)cc2C(=O)N([C@H](C)CO)C[C@@H]1C 6.04% [at 10 µM]
COC(=O)[C@H]1[C@H](CO)[C@H]2Cn3c(ccc(-c4ccncc4)c3=O)[C@H]2N1Cc1ccccc1F 15.2%
COc1ccc(NC(=O)Nc2ccc3c(c2)C(=O)N([C@H](C)CO)C[C@@H](C)[C@@H](CN(C)Cc2ccc(C(=O)O)cc2)OCCCC[C@@H](C)O3)cc1 2.96%
O=C(O)c1cccc(NC(=O)c2ccccc2NC(=O)c2cccc([N+](=O)[O-])c2)c1 15.7%
C[C@@H]1CCCCO[C@H](CN(C)Cc2ccc(C(=O)O)cc2)[C@@H](C)CN([C@H](C)CO)C(=O)c2cc(NC(=O)Nc3ccc(C(F)(F)F)cc3)ccc2O1 2.62%
CCCN(C)C[C@@H]1OCCCC[C@@H](C)Oc2ccc(NS(=O)(=O)c3ccc(F)cc3)cc2C(=O)N([C@H](C)CO)C[C@@H]1C 10.6%
COc1ccc2c3c([nH]c2c1)[C@H](CO)N(Cc1cc(F)ccc1F)CC31CN(C)C1 11.2%
Cc1ccc(-c2cc(C(=O)N3CCCC3)c3ccccc3n2)s1 133%
CCCN(C)C[C@@H]1OCCCC[C@@H](C)Oc2ccc(NS(=O)(=O)c3ccccc3)cc2C(=O)N([C@H](C)CO)C[C@@H]1C 16%
C[C@@H]1CCCCO[C@@H](CN(C)CC2CC2)[C@@H](C)CN([C@H](C)CO)C(=O)c2cc(NS(=O)(=O)c3cccs3)ccc2O1 14.7%
C[C@@H]1CCCCO[C@@H](CN(C)S(C)(=O)=O)[C@@H](C)CN([C@@H](C)CO)C(=O)c2cc(NS(=O)(=O)c3ccc(Cl)cc3)ccc2O1 9.01%
COc1ccc(NC(=O)Nc2ccc3c(c2)C(=O)N([C@@H](C)CO)C[C@@H](C)[C@H](CN(C)Cc2ccc(C(=O)O)cc2)OCCCC[C@H](C)O3)cc1 37.6%
C[C@H](CO)N1C[C@H](C)[C@H](CN(C)Cc2ccncc2)Oc2c(NC(=O)Nc3ccc(C(F)(F)F)cc3)cccc2C1=O 4.68%
C[C@H](CO)N1C[C@H](C)[C@H](CN(C)CC2CCCCC2)Oc2c(NC(=O)Nc3ccc(C(F)(F)F)cc3)cccc2C1=O 11.4%
C[C@@H]1CCCCO[C@@H](CN(C)Cc2ccccc2)[C@@H](C)CN([C@H](C)CO)C(=O)c2cc(NS(=O)(=O)c3cccs3)ccc2O1 12.1% [at 5.6 µM]
